Screens deposited in PubChem by several laboratories.
SARS 3CLpro inh: SARS-CoV 3CLpro protease inhibition. P0C6X7. recombinant SARS-CoV 3CLpro, quenched FRET peptide cleavage. inhibition, % at 6 µM. hit rate 0.14% among 290,000. AID 1706; in the data active = inhibition above about 12%
SSB-PriA inh: K. pneumoniae PriA-SSBct interaction inhibition; AlphaScreen SSBct-PriA binding, biotinylated peptide; inhibition, % at 33 µM; hit rate 0.6% among 430,000; AID 1272365; in the data active = inhibition mostly above about 37%, no sharp cut-off; inactive = mostly below about 20%
Y pestis TopoI: Y. pestis Topo-I inhibition via cleavage products | activity, % at 10 µM | AID 504884 | hit rate 0.064% among 360,000 | Y. pestis Topo-I cleavage product accumulation, plate reader; in the data active = activity above about 50%, passing the limit was not always enough
MazF activator: MazEF (E. coli) toxin RNase activation; FAM/BHQ RNA-DNA oligo cleavage fluorescence, 5 h; AID 504720; hit rate 0.32% among 350,000; activation, % at 20 µM; P0AE70; in the data active = activation above about 50%
Target sequence (P0AE70 whole entry, looked up): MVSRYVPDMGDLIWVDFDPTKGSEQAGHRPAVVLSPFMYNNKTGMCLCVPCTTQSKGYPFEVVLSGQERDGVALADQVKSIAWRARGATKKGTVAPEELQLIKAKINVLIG
A number is an active result; – = inactive; · = not tested or not shown; + = active, no number. Compounds with a hit are over-represented: about 0.9% of the library has one in this group of screens.

SMILES	SARS 3CLpro inh	SSB-PriA inh	Y pestis TopoI	MazF activator
O=C(c1ccccc1F)N1CCCC(c2nnc(-c3ccc4c(c3)OCO4)o2)C1 (configuration not stated)	·	–	·	·
CC(C(=O)Nc1nc(-c2ccccn2)cs1)N1NC2=CCCC2=CC1=O (configuration not stated)	·	95	·	·
CN(CC(=O)O)c1nc2ccc(OC(F)(F)F)cc2s1	·	–	·	·
COC(=O)c1cc(Br)ccc1NC(=O)c1cccc(C)c1	·	–	·	·
O=C1C2CCCCC2C(=O)N1c1ccc(NC2CCN(Cc3ccccc3)CC2)c([N+](=O)[O-])c1 (configuration not stated)	–	–	–	–
Cn1nc(C2CCN(CC(=O)Nc3cc(C(F)(F)F)ccc3Cl)CC2)n(-c2ccccc2)c1=O	·	–	·	·
O=C(Nc1nc(-c2ccccn2)cs1)c1ccc([N+](=O)[O-])o1	–	50.9	–	–
COc1cccc(-n2ccnc2SCC(=O)N2CCCc3ccccc32)c1	–	–	–	–
N#CCCn1c(-c2nonc2NC(=O)c2ccccc2Cl)nc2ccccc21	–	–	–	81.2
O=C(COc1c(Br)cc(Br)c2cccnc12)N1CCc2ccccc2C1	–	–	57	–
CCNC(=O)c1csc(NC(=O)c2ccccc2SC)n1	·	–	·	·
O=C(CSc1nccn1-c1cccc(Cl)c1)N1CCc2ccccc21	·	44	·	·
COc1ccccc1NS(=O)(=O)c1ccc(NN=C2CCCCC2)c([N+](=O)[O-])c1	–	62	–	–
COc1ccc2cc(C(=O)N3CCC(N4CCc5sccc5C4)CC3)[nH]c2c1	·	–	·	·
O=P1(c2ccccc2)Nc2ccccc2N1c1ccccc1 (configuration not stated)	·	57	–	–
CC1(C)OC(c2ccccc2)=C/C(=C/C=C2C(=O)c3ccccc3C2=O)O1	–	–	–	–
O=[N+]([O-])c1ccc(NNC(=S)NC2CCS(=O)(=O)C2)c([N+](=O)[O-])c1 (configuration not stated)	·	51	·	·
NNc1nc(-c2ccccc2)cc(-c2ccccc2O)n1	–	39.9	–	–
Cc1ccc(CSc2nnc(-c3ccccn3)n2N)cc1	–	–	–	–
CCCCCCC(NC(=O)c1ccc(C)cc1)C(=O)O (configuration not stated)	·	56.6	–	–
Cn1nc(CNC(=O)c2cc3ccccc3o2)c2c1CCCC2	·	–	·	·
O=[N+]([O-])c1ccccc1Nc1nc(-c2ccccn2)cs1	·	80.4	·	·
COc1ccc(-n2ccnc2SCC(=O)Nc2cc(C)ccc2C)c(OC)c1	·	39	·	·
Nc1nc(-c2ccccn2)nc2ccccc12	·	140	·	·
CC1Cc2ccccc2N1C(=O)c1ccc(N2CCCCC2)c([N+](=O)[O-])c1 (configuration not stated)	–	–	–	–
SMILES	SARS 3CLpro inh	SSB-PriA inh	Y pestis TopoI	MazF activator
O=C(N/N=C/c1cccs1)c1cc(-c2ccc3ccccc3c2)n[nH]1	–	·	–	–
Nc1nc(-c2ccccc2)c(-c2ccccc2)s1	–	–	–	–
CCOC(=O)c1ccc(CC(=O)c2oc3cc(O)ccc3c2C)o1	–	–	–	67
CN1CCN(c2nc(N)c([N+](=O)[O-])c(Nc3cccc(Cl)c3)n2)CC1	·	–	·	·
CCOc1cc2c3c(c1)C1(OCCO1)C(=O)N3C(C)(C)CC2C (configuration not stated)	–	–	–	–
COc1ccccc1OCCNC(=O)c1ccco1	–	–	–	–
c1ccc2c(CNc3ccc(CNc4ncn[nH]4)cc3)cccc2c1	–	40	–	–
CC1=CC(=O)CC(=O)N1CC(=O)Nc1nc(-c2ccccn2)cs1	·	84	·	·
CCC1(C)OC(c2ccccc2)=C/C(=C/C=C2C(=O)NC(=O)NC2=O)O1 (configuration not stated)	–	–	–	67.0
Cc1cccc(NNC(=O)C(=O)NNc2cccc(C)c2)c1	–	–	–	–
O=S(=O)(Cc1ccccc1)NCC1CCN(C2CCCC2)CC1	·	–	·	·
O=c1nc(NN=Cc2ccccn2)cn[nH]1	·	82	·	·
CCOc1cccc2cc(-c3nnc(NC(=O)c4ccccc4SC)o3)oc12	·	–	·	·
Cc1cc2cc(CN(Cc3ccc4c(c3)OCO4)C(=O)c3cnccn3)c3nnnn3c2cc1C	–	39	–	–
O=C(Nc1ccc(Cl)c2ncsc12)C1CC1	·	–	·	·
COc1ccccc1NC(=O)CSc1n[nH]c(-c2ccccn2)n1	–	77	–	–
O=C(Nc1ccccc1F)c1cc(C2CCN(C(=O)Cc3noc4ccccc34)CC2)[nH]n1	·	62.0	·	·
N#CCCN1CCCc2cc(N=Nc3ccc(C(F)(F)F)cc3)ccc21	–	45	–	–
CC1Cc2ccccc2N1C(=O)c1ccc(N2CCCC2)c([N+](=O)[O-])c1 (configuration not stated)	–	45.5	–	–
Cc1ccc(C(=O)NCC2(c3ccc(F)cc3)CC2)cc1C	·	–	·	·
CCOC(=O)c1ccc(NC(=O)Nc2sc3c(c2C(N)=O)CC(C)CC3)cc1 (configuration not stated)	·	–	·	·
O=C(NCCOc1ccc(-c2ccccn2)nn1)c1ccco1	·	115.5	·	·
O=[N+]([O-])c1ccc(NN=C2CC3CC=CC23)c([N+](=O)[O-])c1 (configuration not stated)	·	52	·	·
CCc1cccc(C)c1NC(=O)CSc1nccn1-c1ccc(C(=O)NCc2ccc(C)o2)cc1	·	–	·	·
O=C(C1CCCN(S(=O)(=O)c2cccc3nsnc23)C1)N1CCc2ccccc21 (configuration not stated)	–	–	–	–
COc1ccc(S(=O)(=O)N(CC(C)C)C2CCS(=O)(=O)C2)cc1OC (configuration not stated)	·	38	–	–
CCOC(=O)N1CCN(c2nc(C)cc(N)n2)CC1	·	–	·	·
N#Cc1ccc(COCC2CCN(C(=O)C3(c4ccccc4)CCOCC3)CC2)cc1	·	–	·	·
COC(CNC(=O)C(=O)Nc1ccc2c(c1)N(S(C)(=O)=O)CCC2)c1ccsc1 (configuration not stated)	·	–	·	·
